From ChEMBL document CHEMBL4513216, “Probing the Open Global Health Chemical Diversity Library for Multistage-Active Starting Points for Next-Generation Antimalarials” (ACS Infect Dis, 2020)
Out of some 69,000 compounds screened, about 8,600 (12%) showed an effect of 50% or more. Many of the other results were omitted from the sample, so strong results are more common in it than they were.

System: Plasmodium berghei
Assay: Screen against P. berghei liver stage (PbLuc), transformed with Luciferase, at 10uM
Type: functional, HepG2
Conditions: tested at 10 uM

Compound	INHIBITION
Cc1ccccc1-c1csc2c(=O)[nH]c(N3CCCC(C(=O)O)C3)nc12 (stereo not given)	52.5%
CCc1nc(C2CCCN2C(=O)CCc2cscn2)no1 (stereo not given)	18.2%
CNC(=O)[C@H]1C[C@@H]2CN(S(=O)(=O)c3ccc(F)cc3)C[C@@H]2N1C	35.8%
NC(=O)CCn1cc(CNCCCc2ccncc2)c2ccccc21	-71.1%
Fc1ccc(CN2CCCC(c3nccnc3-n3ccnc3)C2)cc1 (stereo not given)	6.32%
Cn1cc(C(O)CNC(=O)Nc2cc(F)ccc2-n2cccn2)cn1 (stereo not given)	23.4%
CC(Cn1ccnc1)NCc1csc2c1CCCC2 (stereo not given)	31.4%
COc1ccccc1C(=O)NCCC(=O)Nc1c(C)nn(C)c1C	51.8%
COCC(=O)N1CCC2(CC1)NC(=O)c1ccccc12	46.7%
COCCCc1nc(-c2ccc(S(=O)(=O)N3CCCC3)cc2)cs1	61%
Cc1noc(C)c1CN(C)Cn1c(=O)oc2ccccc21	50.4%
Cn1cccc1C(=O)N1CCc2ncnc(N3CCCC3)c2CC1	48.9%
Cc1[nH]ncc1CCCNC(=O)Nc1ccc(C#N)cc1	-70.3%
COc1ccccc1C(=O)N(C)C1CCN(c2ccccn2)CC1	19.5%
O=C(NCc1nnc2n1CCCCC2)N1CCC2(CCCCC2)C1	47.9%
Cc1nc2c(c(NCc3ccccc3)n1)CCN(C(=O)C1CCC1)CC2	42.3%
Cc1noc(C)c1CC(=O)N1CCCN(Cc2cscn2)CC1	57.4%
O=C1N(Cc2ccc(Cl)cc2)CCC12CCCNC2 (stereo not given)	3.81%
CN1CCOCC12CCN(c1ccc(C#N)cc1)CC2	-15.3%
NC(=O)c1ccc(NC(=O)N2CCN(c3cccs3)CC2)c(F)c1	44.3%
Cn1cc(S(=O)(=O)NCc2ccc(F)cc2)cn1	24.175%
Cc1nn(C)c2nc(-c3ccccn3)nc(NCCCOC(C)C)c12	5.46%
CCc1cc(N2CCC(NCCc3nc(C)c(C)s3)CC2)nc(C)n1	30.3%
O=C(NCCc1nncn1C1CC1)c1cc2ccccn2c1	-22.3%

Compound	INHIBITION
COCCNc1ccc(CC2CCCNC2)cn1 (stereo not given)	44.3%
O=C(N1CCCC(n2cncn2)C1)C1(c2cccc(F)c2)CC1 (stereo not given)	23.7%
Nc1nc(CCC(=O)N2C[C@H](c3ccccc3)[C@@H](N)C2)cs1	51%
CC(CCc1ccccc1)N1CCC(C(=O)NCc2ccccc2)CC1 (stereo not given)	46.7%
c1ccc(C2=NOC3(CCN(Cc4c[nH]c5ccccc45)CC3)C2)cc1	63.1%
COC[C@H]1CN(CC2CC2)C(=O)[C@@H]2CCN(Cc3ccoc3)CC[C@H]12	11.3%
N#CC1(C(=O)N2CCCN(c3nccs3)CC2)CCCC1	7.305%
CC(C)[C@H]1CN(C(=O)CO)C[C@@H]1N(C)C	14%
CCN(Cc1ccc(OC)c(F)c1)Cc1nc2c(cnn2C)c(=O)[nH]1	11.6%
CCc1ccc(C(O)CN2CCN(c3cccc(OC)c3)CC2)cc1 (stereo not given)	54%
O=C(NCc1cccnc1)c1nc2c(s1)CCCN2c1ncccn1	26.3%
CCn1nnnc1-c1cccc(NC(=O)CCOC(C)C)c1	4.01%
Cc1nc(C)n(C2CCCN(C(=O)c3cccc4cn[nH]c34)C2)n1 (stereo not given)	56%
CCn1nnc2c1C(COCCN(C)C)CN(S(C)(=O)=O)C2 (stereo not given)	43.8%
O=C(NC1CC1)c1cc2c(s1)CCN2C(=O)C1CC1	51.4%
CC(C)CCN1C2(CCN(C(=O)N(C)C)C2)c2ccccc2S1(=O)=O (stereo not given)	6.55%
CNc1cc(N2CCCC2CNCc2cnc(C)cn2)ncn1 (stereo not given)	7.7%
CN1CCOC(CNCc2ccccc2OCc2ccccn2)C1 (stereo not given)	-10.193%
N#Cc1cccc(OCC(=O)N(Cc2ccsc2)C2CC2)c1	54.5%
CC(C#N)(NC(=O)c1ccc(C#N)cc1)C1CC1 (stereo not given)	2.45%
Cc1ccc(C(C(=O)NCc2cc(C)[nH]n2)N(C)C)cc1 (stereo not given)	31.4%
Cc1ccc(CN2CC(C(=O)Nc3ccccc3)C3(CCOCC3)C2)s1 (stereo not given)	45.8%
COc1ccc(CN2CC[C@H](c3nc4cccc(C(N)=O)c4[nH]3)C2)cc1	22.3%
CSCC(CCO)NC(=O)Nc1ccc(C)cc1C (stereo not given)	-7.53%

Compound	INHIBITION
Cc1ccccc1OCCN1CCN(Cc2cnn(CCO)c2)CC1	30.45%
COc1cc(C)c(NC(=O)CCn2cccc2)cc1OC	-23.2%
CCc1nc(N2CCCC(O)(CO)CC2)ncc1C (stereo not given)	-119%
O=C(CCN1CCc2ccccc21)N1CC(C(=O)N2CCOCC2)C1	25.6%
N#Cc1cccc(OCCN2CCn3c(nnc3C3CC3)C2)c1	-1.14%
O=C1C[C@@H]2CC[C@H](CN1)N2C(=O)CCc1ccccc1	11.2%
CCNc1nnc(SCC(=O)N2CCN(Cc3ccc(Cl)s3)CC2)s1	40.5%
O=c1c2c[nH]c(N3CCOCC3)nc-2cn1Cc1cccc(F)c1	33.4%
Cn1cc(CN2CCC3(CC2)CCN(C(=O)c2cscn2)CC3)cn1	34.4%
CC(C)CN1C(=O)C2(CCN(Cc3ccsc3)C2)c2ccccc21 (stereo not given)	32.2%
CC(C)OC[C@H]1CCC[C@]12CN(S(=O)(=O)c1cn(C)cn1)CCO2	1.7%
CC(=O)Nc1nc(-c2ccccc2)c[nH]1	58.1%
CN(Cc1ccc2c(c1)OCO2)C(=O)c1ccc(=O)n(C)c1	42.7%
CCN1c2ccc(-c3cncn3CC(=O)NC(C)(C)C)cc2CC1C (stereo not given)	59.3%
O=C(c1ccc[nH]1)N1CCCn2c(CN3CCCCC3)nnc2C1	42.1%
CC(C)C(=O)NC1CCCN(C(=O)c2cc3ccccc3cc2O)C1 (stereo not given)	-13.3%
Cc1cccc(CN2CCc3nnc(CN4CCCCC4)n3CC2)n1	-89.8%
Cn1cnc2c(N3CCCC3)nc(C3CCNCC3)cc21	32.7%
CNS(=O)(=O)CC(=O)N1CC2(CCCC2)c2c(F)cccc21	-17.2%
O=S1(=O)CCC(N(Cc2nc3ccccc3o2)Cc2cccs2)C1 (stereo not given)	-32.5%
Cc1n[nH]c(C)c1CCC(=O)N1CCC(O)(CN2CCOCC2)C1 (stereo not given)	53.65%
Cc1nn(C)c(C)c1-c1ccnc(N(C)Cc2noc(C(C)C)n2)n1	4.35%
